Source: PubChem
CHT allo act: allosterically activates the human high affinity choline transporter; Q9GZV3; CHT-expressing cells, membrane potential dye, choline EC20; stronger effect = higher value; LV-AA mutant CHT in HEK293 cells; B-score at 10 µM; 310,000 compounds, 0.49% hits;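 active = initial fluorescence not abnormally high and integrated response B-score, plate-corrected, over 3 SD above library mean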
CHT inh: human CHT choline transport inhibition. CHT-expressing cells, membrane potential dye, choline response; stronger effect = lower value. B-score at 10 µM. 310,000 compounds, 0.86% hits;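 active = B-score over 3 SD under the library average, and starting fluorescence ratio not unusually high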;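 note: choline stimulus applied at its EC90 after an EC20 pre-addition; B-score computed on integrated fluorescence ratio after choline addition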
ANO1 block: mouse TMEM16A channel inhibition, primary screen; Q8BHY3; HEK293 TMEM16A/YFP iodide influx fluorescence, ionomycin; normalized B-score (activity score, 25-100; higher = stronger inhibition) at 10 µM; 310,000 compounds, 1.2% hits; AID 588511;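 active = ratio plate-corrected score three or more library SD toward inhibition, starting fluorescence score within five deviations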;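 note: score derived from kinetic fluorescence span divided by baseline fluorescence per well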
ANO1 activ: activators or potentiators of mouse TMEM16A chloride channel | Q8BHY3 | HEK293 TMEM16A/YFP-H148Q/I152L, iodide quench fluorescence; stronger effect = lower value | 340,000 compounds, 0.3% hits | AID 623877 | B-score at 10 µM;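 active = fluorescence-ratio B-score plate-corrected deviation score at least 3 library SD below zero, with starting fluorescence score within 5 deviations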;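 note: channel opened by trigger with iodide after compound preincubation; score built on the fluorescence ratio of max minus min over baseline; more negative score means more quench and so TMEM16A activation or potentiation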
CHT block conf: confirmation of human choline transporter CHT inhibitors. AID 493221. shares compounds with CHT inh. CHT activity remaining % of control (stronger effect = lower value), % at 10 µM. 2,400 compounds, 70% hits. CHT-expressing cells, choline membrane potential dye; LV-to-AA substituted CHT, HEK293 cells;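 active = choline transporter activity left, mean of duplicates at 10 µM, below buffer-only control mean minus 3 SD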;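 note: depolarization triggered by choline at its EC90 following an EC20 pre-addition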
HEK293 MPD ctr: CHT inhibitor counter-screen hit in parental HEK293 cells; shares compounds with CHT inh; membrane potential ratio readout (active if shifted either direction beyond buffer ±3SD; no single direction) at 10 µM; membrane potential dye, choline response; active = decrease or increase beyond buffer ±3SD; 2,400 compounds, 4% hits;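 note: parental cells lack the transporter so any hit is non-specific; ratio is peak minus trough fluorescence over baseline after EC90 choline challenge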
TMEM16A reconf: TMEM16A (mouse) chloride channel inhibition, re-confirmation; shares compounds with ANO1 block; HEK293 TMEM16A/YFP-H148Q, iodide quench fluorescence; ionomycin added to raise cell calcium; inhibition, % at 10 µM; 2,300 compounds, 39% hits; AID 652189;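 active = mean duplicate percent inhibition, scaled so buffer wells are 0 and the reference blocker 100, over three buffer SD above buffer mean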
TMEM16A Ca cntr: alters calcium mobilization in TMEM16A HEK293 cells, counter-screen; TMEM16A/YFP HEK293, Fluo4 calcium mobilization; 2,300 compounds, 2% hits; shares compounds with ANO1 block; AID 652231; calcium response (% of ionomycin), % at 10 µM;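 active = duplicate-averaged calcium signal over 20% of the ionomycin maximum, relative to buffer baseline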;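 note: each well's signal is peak minus trough fluorescence divided by its pre-addition baseline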
Parental YFP cnt: acts in parental YFP-HEK293 cells lacking TMEM16A, counter-screen. AID 652233. YFP ratio F(max-min)/F0 at 10 µM. shares compounds with ANO1 block. 2,300 tested, under 10 active. iodide YFP quench, ionomycin;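 active = yellow fluorescent protein signal ratio exceeding the buffer control mean by over 5 SD of those controls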;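 note: ratio is mean of duplicate wells from kinetic YFP trace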
ClC-1 inh: selectivity of TMEM16A inhibitors: inhibition of rat ClC-1 chloride channel. shares compounds with ANO1 block. CHO ClC-1-YFP, iodide influx fluorescence quench; iodide control reads 0, buffer control 100. ratio percent, % at 10 µM. 2,300 tested, under 10 active. AID 652236;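 active = duplicate-mean ratio percent above the mean of iodide-only control wells, which defines zero, plus 5 of their SD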;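 note: higher percent means stronger block of ClC-1 iodide influx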
Target sequence (P35524 whole entry, looked up): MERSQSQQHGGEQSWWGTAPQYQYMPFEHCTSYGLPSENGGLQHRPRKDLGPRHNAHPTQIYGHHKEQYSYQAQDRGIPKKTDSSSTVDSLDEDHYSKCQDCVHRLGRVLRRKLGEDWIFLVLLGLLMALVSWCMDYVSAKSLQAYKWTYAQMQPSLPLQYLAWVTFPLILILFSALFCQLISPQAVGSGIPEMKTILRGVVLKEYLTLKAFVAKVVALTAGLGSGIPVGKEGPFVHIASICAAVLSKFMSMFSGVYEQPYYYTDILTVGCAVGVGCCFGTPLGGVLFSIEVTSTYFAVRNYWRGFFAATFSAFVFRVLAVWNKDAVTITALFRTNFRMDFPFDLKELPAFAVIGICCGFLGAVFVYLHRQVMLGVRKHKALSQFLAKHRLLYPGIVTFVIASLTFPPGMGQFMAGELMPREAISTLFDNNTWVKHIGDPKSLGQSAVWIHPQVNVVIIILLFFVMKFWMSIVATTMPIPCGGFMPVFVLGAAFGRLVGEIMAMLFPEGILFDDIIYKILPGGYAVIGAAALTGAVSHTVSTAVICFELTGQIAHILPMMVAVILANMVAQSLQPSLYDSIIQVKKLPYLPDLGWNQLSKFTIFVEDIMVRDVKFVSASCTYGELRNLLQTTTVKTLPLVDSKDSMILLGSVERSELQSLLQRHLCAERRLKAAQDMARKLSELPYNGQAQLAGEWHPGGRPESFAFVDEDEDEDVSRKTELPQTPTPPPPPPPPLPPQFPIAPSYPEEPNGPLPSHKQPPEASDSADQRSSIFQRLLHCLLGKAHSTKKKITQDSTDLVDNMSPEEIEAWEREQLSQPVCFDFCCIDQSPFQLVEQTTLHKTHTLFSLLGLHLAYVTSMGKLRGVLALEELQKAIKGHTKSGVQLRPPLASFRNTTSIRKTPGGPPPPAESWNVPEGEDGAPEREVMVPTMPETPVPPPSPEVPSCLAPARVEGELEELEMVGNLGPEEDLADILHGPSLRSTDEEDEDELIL
Hits are given with their value; - = inactive; . = not tested or not shown. In the library only some 2.4% were active in any assay of this set; here they are far more common.

SMILES	CHT allo act	CHT inh	ANO1 block	ANO1 activ	CHT block conf	HEK293 MPD ctr	TMEM16A reconf	TMEM16A Ca cntr	Parental YFP cnt	ClC-1 inh
Cc1ccc(SCC2(O)CCN(C(=O)c3ccc(Cl)cc3)CC2)cc1	-	-5.77	25	-	65.4%	-	-	-	-	-
Cc1oc2ccc(OCc3ccc(Cl)cc3)cc2c1C(=O)O	-	-5.1	-	-	-	-	.	.	.	.
Cc1[nH]n(-c2ccccc2)c(=O)c1N=Nc1c(O)cc(S(=O)(=O)N(C)C)c2ccccc12	-	-8.45	100	-	33.8%	-	48.0%	-	-	-
CN(C)NC(=O)c1cccc(Cl)c1	-	-	-	-	.	.	.	.	.	.
CCOc1cccc(C2CC(=O)Nc3cc(OC)c(OC)cc32)c1 (configuration not stated)	-	-6.73	-	-	-	-	.	.	.	.
CCCc1nnc(NC(=O)c2cn(CC)c3cc(N4CCN(C)CC4)c(F)cc3c2=O)s1	-	-5.2	-	-	-	-	.	.	.	.
CCOCCCNC(=O)c1cccc(NC(=O)C2=C(C)OCCS2)c1	-	-	-	-	.	.	.	.	.	.
CNC(=S)N1N=C(c2ccc(OC)cc2)CC1c1ccc(Cl)cc1Cl (configuration not stated)	-	-	-	-	.	.	.	.	.	.
CC1(C)Cc2cccc(C(=O)NCc3ccco3)c2O1	-	-	-	-	.	.	.	.	.	.
O=C(COC(=O)CSc1ccccc1)NCCNC(=O)COC(=O)CSc1ccccc1	-	-	-	-	.	.	.	.	.	.
CCc1cc(C(=O)COc2ccccc2F)c(O)cc1O	-	-5.83	100	-	-	-	47.0%	-	-	-
O=C(c1ccccc1Br)N1CCCC(c2nc(-c3cccs3)no2)C1 (configuration not stated)	-	-6.31	25	-	-	-	19.0%	-	-	-
CCSC(=S)c1c(C)[nH]n(-c2ccccc2)c1=O	-	-8.77	100	-	-	-	29.0%	-	-	-
C=CCc1ccc(O)c(-c2ccc(O)c(CC=C)c2)c1	-	-7.03	100	-	61.8%	-	56.0%	-	-	-
COc1ccc(-n2c(=S)[nH]c3cc(C(=O)Nc4ccc(C)c(F)c4)ccc3c2=O)c(OC)c1	-	-	-	-	.	.	.	.	.	.
Fc1ccc(Nc2nnc(C(F)(F)F)s2)cc1Cl	-	-5.2	100	-6.76	50.7%	-	49.0%	-	-	-
O=Cc1c(N2CCSCC2)nc2ccccn2c1=O	-	-	-	-	.	.	.	.	.	.
COc1ccccc1NC(=O)c1ccc(C(=O)c2ccccc2)o1	-	-4.99	100	-	-	-	19.0%	-	-	-
COc1ccc(NC(=O)CSc2nnc(C)n2Cc2ccccc2)cc1	-	-	-	-	.	.	.	.	.	.
Cc1ccc(C)c(OCCC(=O)NNC(=O)Cn2nc(C)cc2C)c1	-	-	-	-	.	.	.	.	.	.
COc1cc(F)c(C2=CC(=O)C[C@H](c3ccc(F)cc3)C2)cc1F	.	.	.	-	.	.	.	.	.	.
CCO[C@@H]1OC(C(=O)NCc2nc3ccccc3[nH]2)=C[C@H](c2cn(C(C)=O)c3ccccc23)[C@H]1CCCO	-	-	-	-	.	.	.	.	.	.
CC(C)(C)c1ccc(S(=O)(=O)/N=C2\C=C(NS(=O)(=O)c3ccccc3)C(=O)c3ccccc32)cc1	-	-8.71	100	-	39.8%	-	87.5%	-	-	-
O=C(Cn1c(=O)n(CCCCC(=O)NC2CCCC2)c(=O)c2ccccc21)NCCC1=CCCCC1	-	-6.95	100	-	-	-	-	-	-	-
COc1ccc(C(=O)CSc2nnc(CNC(=O)c3ccco3)n2C)cc1OC	-	-	-	-	.	.	.	.	.	.
SMILES	CHT allo act	CHT inh	ANO1 block	ANO1 activ	CHT block conf	HEK293 MPD ctr	TMEM16A reconf	TMEM16A Ca cntr	Parental YFP cnt	ClC-1 inh
CCCCn1c(CN2CCN(c3cccc(Cl)c3)CC2)nc2c1c(=O)n(C)c(=O)n2C	-	-12.8	25	-	29.1%	-	-	-	-	-
CC(C)(C)c1csc(NC(=O)c2ccccc2O)n1	-	-6.8	25	-	-	-	23.0%	-	-	-
O=C(Nc1ccccc1)c1ccc(CN2CCc3ccccc3C2)cc1	-	-	-	-	.	.	.	.	.	.
COc1ccc(CCC(=O)N2c3ccccc3CC2C)cc1 (configuration not stated)	-	-5.44	-	-	-	-	.	.	.	.
CN1CCN(c2c(/C=N/O)c3ccccc3n2C)CC1	-	-	-	-	.	.	.	.	.	.
Cn1c(=O)[nH]c(=O)c2c1nc(NC1CCCC1)n2Cc1ccccc1	-	-	-	-	.	.	.	.	.	.
O=C(NNC1=C(C(=O)C(F)(F)F)CCC1)c1ccc(Br)cc1	-	-7.47	100	-	43.1%	-	16.0%	-	-	-
Cc1ccc(-c2cc(C(=O)NCCCN3CCOCC3)c3ccc(Cl)c(C)c3n2)cc1	-	-	-	-	.	.	.	.	.	.
CCc1cc(C(=O)Cc2ccc(F)cc2)c(O)cc1O	-	-5.6	100	-	42.8%	-	68.5%	-	-	-
O=C(Nc1cc(S(=O)(=O)N2CCCCC2)ccc1O)c1ccccc1NS(=O)(=O)c1ccc(F)cc1	-	-5.44	100	-	26.5%	-	67.5%	-	-	-
N#C/C(=N\Nc1cccc(C(F)(F)F)c1)C(=O)c1ccsc1	-	-10.1	25	-	35.0%	-	37.5%	-	-	-
COc1ccc2nc(N(CCN(C)C)C(=O)c3ccc4c(c3)OCCO4)sc2c1	-	-	-	-	.	.	.	.	.	.
CN(CCN1CCOCC1)C(=O)CC1C(=O)NCCN1Cc1ccccc1F (configuration not stated)	-	-	-	-	.	.	.	.	.	.
CCc1cc(/C(Cc2ccccn2)=N\O)c(O)cc1O	-	-	-	-	.	.	.	.	.	.
Cc1noc(C)c1C(=O)Nc1sc(C)c(-c2ccccc2)c1C#N	-	-5.16	25	-	70.6%	-	46.5%	-	-	-
C=CCn1c(SCC(=O)O)nc2sc(CC)cc2c1=O	-	-	-	-	.	.	.	.	.	.
CCCOc1ccc(N2C(=O)CC(N(Cc3ccco3)C(=O)CCC(=O)O)C2=O)cc1 (configuration not stated)	-	-	-	-	.	.	.	.	.	.
O=C1CC(O)(C(F)(F)F)Oc2c1ccc1ccccc21 (configuration not stated)	-	-8.13	100	-	46.0%	-	54.0%	37.5%	-	-
CCOc1cc(CNn2nnnc2N)ccc1OCC(=O)NC(C)(C)C	-	-	-	-	.	.	.	.	.	.
